This is an account of results in article PMC8384837, “Expanding the binding specificity for RNA recognition by a PUF domain”.

Positions count from the first letter of the chain named.

Experiment in all cases: yeast three-hybrid, YBZ-1, SC-Leu-His + 0.5 mM 3-AT, 4 days
Conditions in all cases: tags: N-Gal4 AD-HA kept; label: inside an RPR1-promoter hybrid RNA with tandem MS2 sites; ssRNA

One assay has as its target PUM1 PUF domain R7-ERR (Homo sapiens, UniProt Q14671 828-1176, S1079E;N1080R;E1083R). Put shortly:
(§1)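 Sequencing with Illumina followed PCR amplification of the repeat regions from transformants grown four days on SC-Leu (input) or SC-Leu-His + 0.5 mM 3-AT (selection). The transformants were strain YBZ-1 with a LexA–MS2 coat fusion and a HIS3 reporter, carrying Pumilio-1 PUF domain libraries and matching RNA elements. The interaction score is the log change in variant frequency from input to selection, computed in log2 with a pseudocount of 1 for absent variants.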

In a further assay the target is PUM1 PUF domain R4-PHL (Homo sapiens, UniProt Q14671 828-1176, N971P;Q975L). Put shortly: as §1
Another assay has as its target PUM1 PUF domain R4-NCG (Homo sapiens, UniProt Q14671 828-1176, H972C;Q975G). In outline:
as §1

The next assay deals with PUM1 PUF domain R1-RTV (Homo sapiens, UniProt Q14671 828-1176, S863R;R864T;Q867V). In outline:
as §1

The next assay deals with PUM1 PUF domain R1-GWK (Homo sapiens, UniProt Q14671 828-1176, S863G;R864W;Q867K). Put shortly:
as §1

The next assay has as its target PUM1 PUF domain R3-RAW (Homo sapiens, UniProt Q14671 828-1176, C935R;R936A;Q939W). In outline:
as §1

A further assay addresses PUM1 PUF domain R7-RVS (Homo sapiens, UniProt Q14671 828-1176, S1079R;N1080V;E1083S). Put shortly: as §1
For the next assay, the target named is PUM1 PUF domain R8-IYW (Homo sapiens, UniProt Q14671 828-1176, N1122I;Q1126W). Put shortly: as §1
For the next assay, the target named is T1, PUM1 PUF domain R6-SFM (Homo sapiens, UniProt Q14671 828-1176, N1043S;Y1044F;Q1047M).
T1 sequence: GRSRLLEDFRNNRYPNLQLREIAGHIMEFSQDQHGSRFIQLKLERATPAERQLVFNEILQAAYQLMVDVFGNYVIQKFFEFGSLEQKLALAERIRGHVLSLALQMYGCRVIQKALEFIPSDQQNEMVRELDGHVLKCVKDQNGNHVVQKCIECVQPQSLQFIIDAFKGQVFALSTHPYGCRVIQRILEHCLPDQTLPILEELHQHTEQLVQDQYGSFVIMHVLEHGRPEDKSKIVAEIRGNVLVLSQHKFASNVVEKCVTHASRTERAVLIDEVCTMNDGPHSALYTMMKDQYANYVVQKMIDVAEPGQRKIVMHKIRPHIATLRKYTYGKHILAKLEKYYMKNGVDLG
Put shortly:
as §1

A further assay has as its target T2, PUM1 PUF domain R6-GFS (Homo sapiens, UniProt Q14671 828-1176, N1043G;Y1044F;Q1047S).
T2 sequence: T1 sequence with S216G, M220S
In outline:
as §1

The target of another assay is PUM1 PUF domain R4-SPQ (Homo sapiens, UniProt Q14671 828-1176, N971S;H972P). Put shortly: as §1
The next assay concerns the target T3, PUM1 PUF domain R6-VFL (Homo sapiens, UniProt Q14671 828-1176, N1043V;Y1044F;Q1047L).
T3 sequence: T1 sequence with S216V, M220L
In outline: as §1

For the next assay, the target named is PUM1 PUF domain R5-PHQ (Homo sapiens, UniProt Q14671 828-1176, C1007P;R1008H). In outline:
as §1

A further assay concerns the target PUM1 PUF domain R5-KQM (Homo sapiens, UniProt Q14671 828-1176, C1007K;R1008Q;Q1011M). In outline: as §1
The next assay deals with PUM1 PUF domain R5-KGN (Homo sapiens, UniProt Q14671 828-1176, C1007K;R1008G;Q1011N). In outline:
as §1

The next assay addresses PUM1 PUF domain R5-NVR (Homo sapiens, UniProt Q14671 828-1176, C1007N;R1008V;Q1011R). In outline: as §1
Another assay deals with PUM1 PUF domain R1-KKD (Homo sapiens, UniProt Q14671 828-1176, S863K;R864K;Q867D). Put shortly: as §1
Another assay deals with PUM1 PUF domain R2-EPW (Homo sapiens, UniProt Q14671 828-1176, N899E;Y900P;Q903W). In outline:
as §1

The target in the next assay is PUM1 PUF domain R5-RVC (Homo sapiens, UniProt Q14671 828-1176, C1007R;R1008V;Q1011C). In outline:
as §1

The next assay concerns the target PUM1 PUF domain R2-AWS (Homo sapiens, UniProt Q14671 828-1176, N899A;Y900W;Q903S). Put shortly:
as §1

With “GGCUAGAACUAGUGGAUCCCCCGGCGCCCGGCGGCUCGAGCCCGGGUAAGUCUAAAUAGUCUGCAUGCCGCCGGGCGCCAUGCCUGCAGGUCGACUCUAGAAAACAUG”, in the assay with PUM1 PUF domain R7-ERR, the binding signal is 1.25 log2 enrichment (interaction score).

Consider “GGCUAGAACUAGUGGAUCCCCCGGCGCCCGGCGGCUCGAGCCCGGGUAAGUGUAUAUAGUCUGCAUGCCGCCGGGCGCCAUGCCUGCAGGUCGACUCUAGAAAACAUG”, for which the binding signal in the assay with PUM1 PUF domain R4-PHL is 5.92 log2 enrichment (interaction score); with PUM1 PUF domain R4-NCG, 3.59 log2 enrichment (interaction score). Regarding “GGCUAGAACUAGUGGAUCCCCCGGCGCCCGGCGGCUCGAGCCCGGGUAAGUGUAAAUCGUCUGCAUGCCGCCGGGCGCCAUGCCUGCAGGUCGACUCUAGAAAACAUG”, the binding signal is 4.19 log2 enrichment (interaction score) in the assay with PUM1 PUF domain R1-RTV and 3.6 log2 enrichment (interaction score) with PUM1 PUF domain R1-GWK.

In the case of “GGCUAGAACUAGUGGAUCCCCCGGCGCCCGGCGGCUCGAGCCCGGGUAAGUGUAAUUAGUCUGCAUGCCGCCGGGCGCCAUGCCUGCAGGUCGACUCUAGAAAACAUG”, in the assay with PUM1 PUF domain R3-RAW, the binding signal was 4.11 log2 enrichment (interaction score).

For the sequence “GGCUAGAACUAGUGGAUCCCCCGGCGCCCGGCGGCUCGAGCCCGGGUAAGUGUAAGUAGUCUGCAUGCCGCCGGGCGCCAUGCCUGCAGGUCGACUCUAGAAAACAUG”, in the assay with PUM1 PUF domain R3-RAW, the binding signal is 1.15 log2 enrichment (interaction score). For the sequence “GGCUAGAACUAGUGGAUCCCCCGGCGCCCGGCGGCUCGAGCCCGGGUAAGUUUAAAUAGUCUGCAUGCCGCCGGGCGCCAUGCCUGCAGGUCGACUCUAGAAAACAUG”, the binding signal with PUM1 PUF domain R7-RVS is 3.16 log2 enrichment (interaction score); in the assay with PUM1 PUF domain R7-ERR, 3.08 log2 enrichment (interaction score).

With “GGCUAGAACUAGUGGAUCCCCCGGCGCCCGGCGGCUCGAGCCCGGGUAAGCGUAAAUAGUCUGCAUGCCGCCGGGCGCCAUGCCUGCAGGUCGACUCUAGAAAACAUG”, the binding signal with PUM1 PUF domain R8-IYW was 2.87 log2 enrichment (interaction score). “GGCUAGAACUAGUGGAUCCCCCGGCGCCCGGCGGCUCGAGCCCGGGUAAGUGUAAAUAGUCUGCAUGCCGCCGGGCGCCAUGCCUGCAGGUCGACUCUAGAAAACAUG”: the binding signal in the assay with PUM1 PUF domain R6-SFM is 2.95 log2 enrichment (interaction score); in the assay with PUM1 PUF domain R6-GFS, 2.76 log2 enrichment (interaction score); in the assay with PUM1 PUF domain R4-PHL it was 5.53 log2 enrichment (interaction score); with PUM1 PUF domain R4-SPQ, 3.02 log2 enrichment (interaction score); in the assay with PUM1 PUF domain R6-VFL, 1.07 log2 enrichment (interaction score); with PUM1 PUF domain R5-PHQ it was 3.63 log2 enrichment (interaction score). In the case of “GGCUAGAACUAGUGGAUCCCCCGGCGCCCGGCGGCUCGAGCCCGGGUAAGUGUAAAUGGUCUGCAUGCCGCCGGGCGCCAUGCCUGCAGGUCGACUCUAGAAAACAUG”, in the assay with PUM1 PUF domain R1-RTV, the binding signal is 2.39 log2 enrichment (interaction score).

As for “GGCUAGAACUAGUGGAUCCCCCGGCGCCCGGCGGCUCGAGCCCGGGUAAGUGUUAAUAGUCUGCAUGCCGCCGGGCGCCAUGCCUGCAGGUCGACUCUAGAAAACAUG”, the values for the binding signal in the assay with PUM1 PUF domain R5-KQM, in the assay with PUM1 PUF domain R5-KGN and with PUM1 PUF domain R5-NVR were 4.71 log2 enrichment (interaction score), 3.75 log2 enrichment (interaction score) and 4.09 log2 enrichment (interaction score), respectively.

As for “GGCUAGAACUAGUGGAUCCCCCGGCGCCCGGCGGCUCGAGCCCGGGUAAGUGUAAAUUGUCUGCAUGCCGCCGGGCGCCAUGCCUGCAGGUCGACUCUAGAAAACAUG”, the binding signal with PUM1 PUF domain R1-RTV is 3.33 log2 enrichment (interaction score); with PUM1 PUF domain R1-KKD it was 3.36 log2 enrichment (interaction score); with PUM1 PUF domain R1-GWK, 3.01 log2 enrichment (interaction score). With “GGCUAGAACUAGUGGAUCCCCCGGCGCCCGGCGGCUCGAGCCCGGGUAAGUGUAAAGAGUCUGCAUGCCGCCGGGCGCCAUGCCUGCAGGUCGACUCUAGAAAACAUG”, the binding signal with PUM1 PUF domain R2-EPW is 3.25 log2 enrichment (interaction score).

Consider “GGCUAGAACUAGUGGAUCCCCCGGCGCCCGGCGGCUCGAGCCCGGGUAAGUGUACAUAGUCUGCAUGCCGCCGGGCGCCAUGCCUGCAGGUCGACUCUAGAAAACAUG”, for which the binding signal in the assay with PUM1 PUF domain R4-PHL is 3.73 log2 enrichment (interaction score).

On to “GGCUAGAACUAGUGGAUCCCCCGGCGCCCGGCGGCUCGAGCCCGGGUAAGUGUCAAUAGUCUGCAUGCCGCCGGGCGCCAUGCCUGCAGGUCGACUCUAGAAAACAUG”, for which the figures for the binding signal with PUM1 PUF domain R5-RVC and with PUM1 PUF domain R5-NVR were 2.54 log2 enrichment (interaction score) and 2.77 log2 enrichment (interaction score), respectively.

Consider “GGCUAGAACUAGUGGAUCCCCCGGCGCCCGGCGGCUCGAGCCCGGGUAAGUGUAAAAAGUCUGCAUGCCGCCGGGCGCCAUGCCUGCAGGUCGACUCUAGAAAACAUG”, for which the binding signal with PUM1 PUF domain R2-AWS is 4.37 log2 enrichment (interaction score). For the sequence “GGCUAGAACUAGUGGAUCCCCCGGCGCCCGGCGGCUCGAGCCCGGGUAAGUGAAAAUAGUCUGCAUGCCGCCGGGCGCCAUGCCUGCAGGUCGACUCUAGAAAACAUG”, the binding signal with PUM1 PUF domain R6-VFL was 7.04 log2 enrichment (interaction score).
